The text below walks through data of the supplement of paper PMC6555819.

Common to all, as to experiment: PBM binding z-score (relative to random genomic background probes); higher = stronger binding; sequences stand for … in GC…GCGATTGACAGCGTAGAATGAAGG
In test [1] the test system is FXR:RXRa (NR concentration 270 nM, RXRa partner concentration 90 nM). In a few lines:
(§1)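 Custom Agilent 4×180K protein-binding microarrays carried double-stranded probes, each with a 34-nt variable region. These regions held direct-repeat seeds, single-nucleotide variants, half-site ablations and random human genomic background sequences. Ligand-free nuclear receptor dimers were incubated on the arrays for 1 h, antibodies against each partner (one per run) detected binding, and scanned fluorescence was regression-normalized. Binding z-scores take the random background probes as reference.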

Test [2] relates to LXRa:RXRa (NR concentration 270 nM, RXRa partner concentration 90 nM). In a few lines:
as §1

Test [3] relates to LXRa homodimer (NR concentration 270 nM). Put shortly:
as §1

Test [4] deals with LXRb:RXRa (NR concentration 270 nM, RXRa partner concentration 90 nM). In a few lines:
as §1

Test [5] deals with LXRb homodimer (NR concentration 270 nM). In a few lines: as §1
In test [6] the test system is PPARa:RXRa (NR concentration 270 nM, RXRa partner concentration 90 nM). In a few lines:
as §1

Test [7] deals with PPARg:RXRa (NR concentration 180 nM, RXRa partner concentration 90 nM). In a few lines:
as §1

Test [8] relates to PPARg:RXRa 270nM:90nM, anti-RXR (NR concentration 270 nM, RXRa partner concentration 90 nM). Put shortly:
as §1

Test [9] has as its system PPARg:RXRa 30nM:10nM, anti-RXR (NR concentration 30 nM, RXRa partner concentration 10 nM). In a few lines: as §1
The test system of test [10] is PPARg:RXRa 90nM:30nM, anti-RXR (NR concentration 90 nM, RXRa partner concentration 30 nM). Put shortly: as §1
The subject of test [11] is PPARg:RXRa DBDmut IVT, anti-RXR (DBD mutation: RXRa K156A/R161A, NR concentration 270 nM, RXRa partner concentration 90 nM). In a few lines:
as §1

Test [12] concerns PPARg:RXRa IVT, anti-PPARg (NR concentration 270 nM, RXRa partner concentration 90 nM). In a few lines: as §1
Test [13] relates to PPARg DBDmut:RXRa IVT, anti-PPARg (DBD mutation: PPARg1 K132A/R137A, NR concentration 270 nM, RXRa partner concentration 90 nM). In a few lines:
as §1

Test [14] concerns PPARg DBDmut IVT, anti-PPARg (DBD mutation: PPARg1 K132A/R137A, NR concentration 270 nM). Put shortly: as §1
Test [15] deals with PPARg homodimer (NR concentration 180 nM). Put shortly:
as §1

Test [16] relates to PXR:RXRa (NR concentration 270 nM, RXRa partner concentration 90 nM). Put shortly:
as §1

The test system of test [17] is PXR homodimer (NR concentration 270 nM). Put shortly: as §1
The test system of test [18] is RARa:RXR (NR concentration 270 nM, RXRa partner concentration 90 nM). Put shortly: as §1
For test [19], the system named is RARa homodimer (NR concentration 270 nM). Put shortly: as §1
For test [20], the system named is RARb:RXRa (NR concentration 270 nM, RXRa partner concentration 90 nM). Put shortly: as §1

On to CGAACTAGGTCAGAACAGGTCAGTGAAGGATGAT, for which the PBM binding z-score in test [1] was 2.92; in [2] it was 2.65; in test [3] it was 0.47; in [4], 1.69; in [5] it was -0.091; in test [6], 3.73. In addition, the PBM binding z-score in test [7] worked out at 5.27; in test [8], 4.8; in test [9], 1.67; in [10] it was 4.11; in [11], 7.05; in test [12], 7.16. The PBM binding z-score was determined as 1.14 in [13]; 1.73 in [14]; 1.66 in [15]; 3.32 in test [16]; 0.18 in [17]; 2.3 in [18]. In addition, the PBM binding z-score in test [19] worked out at 0.424; in test [20], 3.57.

As for CCTCGGAGGAAAGAAGGTCAGAGCTGTCCGCTTT, the PBM binding z-score in test [1] is 0.768; in test [2], 1.38; in test [3], -0.152; in test [4], 0.92; in [5], -0.651; in test [6], 2.01. The PBM binding z-score in [7] is -0.343; in test [8] it was 0.98; in test [9] it was -0.857; in test [10] it was 0.12; in [11], 0.673; in [12], 0.86. For the same sequence, the PBM binding z-score in test [13] is -2.12; in [14], -1.68; in [15], 1.32; in test [16], 1.16; in test [17], -0.583; in [18], 1.95. Besides, the PBM binding z-score in test [19] came to 0.0336; in test [20], 2.27.

On to CCAGACAGGTGAGTAGGTAACTCAGCCTCGATTA, for which the PBM binding z-score in test [1] was 0.327; in [2], 0.14; in test [3], 0.0547; in [4], -0.023; in test [5], -0.401; in [6], 0.695. For the same sequence, the PBM binding z-score is 0.545 in [7]; 0.565 in test [8]; -0.111 in [9]; 0.0174 in [10]; 2.01 in [11]; 1.66 in test [12]. Moreover, the PBM binding z-score in test [13] was -0.259; in test [14], -0.369; in test [15], 1.08; in test [16], -0.277; in test [17], -0.0681; in test [18], 0.388. Also, the PBM binding z-score stood at 0.546 in test [19] and 0.279 in [20].

As to ATCTCTAGGTAAGACTCAGCTCAGTGAAGAACGC, the PBM binding z-score in [1] is 0.197; in test [2] it was 0.324; in test [3] it was 0.483; in test [4], -0.157; in test [5], 0.984; in test [6], -0.198. Besides, the PBM binding z-score in test [7] was 0.0541; in [8], -0.171; in [9], 0.317; in test [10], 0.109; in test [11], 1.68; in test [12] it was 1.02. Besides, the PBM binding z-score in test [13] is 0.287; in [14], 1.14; in test [15], 0.51; in test [16], -0.0635; in [17], 0.232; in test [18], -0.0237. The PBM binding z-score in [19] is 0.868; in test [20], -0.0169.

In the case of GGAACGAGGGCAAAGTAGATAGCATCTGTCGACG, the PBM binding z-score in test [1] is 0.832; in test [2] it was 0.557; in test [3], -0.498; in test [4], 0.289; in [5], -0.467; in test [6] it was 1.98. Moreover, the PBM binding z-score was determined as 2.48 in [7]; 2.96 in test [8]; 0.802 in [9]; 2.23 in [10]; 4.05 in test [11]; 3.19 in [12]. The PBM binding z-score in test [13] was -0.596; in [14], -0.605; in [15], 0.234; in [16] it was 0.482; in test [17], 0.16; in test [18] it was 0.38. For the same sequence, the figures for the PBM binding z-score in [19] and in test [20] were -0.526 and 2.15, respectively.

Regarding ATCGAAAGCTCGTGAGGTGAGTATACAGAAAGGC, the PBM binding z-score is -0.207 in [1]; -0.537 in test [2]; -0.718 in test [3]; -0.546 in test [4]; -0.682 in test [5]; -0.128 in test [6]. Also, the PBM binding z-score was 0.416 in test [7]; 0.00274 in [8]; 0.112 in test [9]; -0.368 in test [10]; -0.799 in test [11]; 0.0817 in test [12]. Further, the PBM binding z-score in test [13] was 0.275; in test [14] it was 0.0739; in [15], -0.405; in test [16], -0.403; in test [17] it was -0.674; in test [18], -0.104. Further, the PBM binding z-score in test [19] is -0.351; in test [20] it was 0.0466.

As to ATCGAAAGGTCGAGCTGAGTATAGAGAAAGGGAA, the PBM binding z-score is 4.53 in test [1]; 3.69 in test [2]; -0.419 in test [3]; 2.54 in test [4]; 0.538 in test [5]; 4.36 in test [6]. Besides, the PBM binding z-score in test [7] was 2.96; in [8] it was 3.02; in test [9], 1.22; in test [10], 1.96; in test [11] it was -0.357; in [12], 1.22. For the same sequence, the PBM binding z-score is 1.33 in test [13]; 0.108 in test [14]; 0.956 in test [15]; 2.5 in test [16]; -0.467 in test [17]; 2.89 in test [18]. Moreover, the PBM binding z-score in test [19] came out at 0.139; in test [20], 3.94.
